What all share (test): DAPPL (digital affinity profiling via proximity ligation, sequencing); 10 mM Tris-HCl pH 7.5, 50 mM NaCl, 1 mM DTT, 4% glycerol, room temperature, 30 min; GST-TFs on glutathione beads, 16-mer random dsDNA library, 0.1% formaldehyde crosslink after washing; high values mean tight binding
Holding throughout (conditions): protein: recombinant; tags: N-terminal GST; dsDNA, one strand shown

For assay [1], the target named is T1, GABPA (Homo sapiens, UniProt Q06546 1-454).
T1 sequence: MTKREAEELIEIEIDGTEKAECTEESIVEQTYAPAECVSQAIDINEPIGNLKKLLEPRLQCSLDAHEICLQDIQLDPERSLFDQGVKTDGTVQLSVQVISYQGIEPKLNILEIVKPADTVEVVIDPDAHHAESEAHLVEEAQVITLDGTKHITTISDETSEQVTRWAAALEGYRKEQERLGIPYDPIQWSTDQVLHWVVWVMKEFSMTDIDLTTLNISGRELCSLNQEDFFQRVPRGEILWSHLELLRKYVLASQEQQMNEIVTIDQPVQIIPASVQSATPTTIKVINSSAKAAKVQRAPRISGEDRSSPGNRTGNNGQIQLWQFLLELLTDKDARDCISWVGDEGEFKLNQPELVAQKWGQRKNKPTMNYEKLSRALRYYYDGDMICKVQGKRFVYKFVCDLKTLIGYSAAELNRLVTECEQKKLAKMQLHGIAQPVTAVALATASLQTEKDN
Summed up: (§1)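 Binding signal is given per hexamer as its read frequency for a factor divided by its frequency in the tag-only sample. GST-fused human transcription factors were expressed in yeast, captured on glutathione beads, barcoded with DNA and pooled with that sample, then incubated with 200 nmole of a 16-mer random double-stranded DNA library in Tris/NaCl/DTT/glycerol buffer for 30 min at room temperature. The pools were then washed, crosslinked, proximity-ligated, amplified by PCR and sequenced on an Illumina NextSeq500.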

Assay [2] addresses ELF1 (Homo sapiens, UniProt P32519 1-619). Summed up: as §1
For assay [3], the target named is T2, ELK3 (Homo sapiens, UniProt P41970 1-407).
T2 sequence: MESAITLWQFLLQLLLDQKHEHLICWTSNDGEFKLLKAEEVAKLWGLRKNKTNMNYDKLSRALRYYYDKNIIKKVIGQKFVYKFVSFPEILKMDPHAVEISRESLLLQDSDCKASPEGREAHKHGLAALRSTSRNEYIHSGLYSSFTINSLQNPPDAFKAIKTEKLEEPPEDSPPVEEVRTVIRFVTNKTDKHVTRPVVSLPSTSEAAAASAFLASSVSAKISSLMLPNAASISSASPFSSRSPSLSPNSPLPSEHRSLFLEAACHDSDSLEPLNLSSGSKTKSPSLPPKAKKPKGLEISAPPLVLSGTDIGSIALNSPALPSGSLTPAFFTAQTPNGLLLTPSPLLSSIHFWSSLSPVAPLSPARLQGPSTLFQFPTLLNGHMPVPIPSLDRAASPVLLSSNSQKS
Summed up:
as §1

In assay [4] the target is ELF4 (Homo sapiens, UniProt Q99607 1-663). The gist of the method:
as §1

In assay [5] the target is T3, ELK4 (Homo sapiens, UniProt P28324-2 1-405).
T3 sequence: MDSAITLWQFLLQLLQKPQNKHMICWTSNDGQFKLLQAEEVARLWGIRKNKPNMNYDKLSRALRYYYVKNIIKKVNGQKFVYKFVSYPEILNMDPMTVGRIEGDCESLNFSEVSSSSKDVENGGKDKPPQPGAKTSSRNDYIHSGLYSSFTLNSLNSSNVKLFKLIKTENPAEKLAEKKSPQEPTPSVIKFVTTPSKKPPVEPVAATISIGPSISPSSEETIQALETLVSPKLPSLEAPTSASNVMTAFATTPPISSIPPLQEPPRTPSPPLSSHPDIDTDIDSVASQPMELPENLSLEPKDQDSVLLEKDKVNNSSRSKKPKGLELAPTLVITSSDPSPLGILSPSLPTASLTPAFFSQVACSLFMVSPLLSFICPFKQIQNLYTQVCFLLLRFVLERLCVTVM
The gist of the method: as §1

For assay [6], the target named is T4, ETV2 (Homo sapiens, UniProt O00321 1-342).
T4 sequence: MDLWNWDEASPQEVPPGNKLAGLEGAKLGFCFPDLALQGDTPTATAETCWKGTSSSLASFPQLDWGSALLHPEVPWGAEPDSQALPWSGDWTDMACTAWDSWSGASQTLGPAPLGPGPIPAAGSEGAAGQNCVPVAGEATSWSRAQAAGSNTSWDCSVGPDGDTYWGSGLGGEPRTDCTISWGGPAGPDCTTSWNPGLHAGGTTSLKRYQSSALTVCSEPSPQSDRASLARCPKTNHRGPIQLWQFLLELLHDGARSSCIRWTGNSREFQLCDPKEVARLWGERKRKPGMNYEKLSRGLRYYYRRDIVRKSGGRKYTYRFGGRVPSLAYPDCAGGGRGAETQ
The gist of the method: as §1

Assay [7] addresses T5, ERF (Homo sapiens, UniProt P50548 1-548).
T5 sequence: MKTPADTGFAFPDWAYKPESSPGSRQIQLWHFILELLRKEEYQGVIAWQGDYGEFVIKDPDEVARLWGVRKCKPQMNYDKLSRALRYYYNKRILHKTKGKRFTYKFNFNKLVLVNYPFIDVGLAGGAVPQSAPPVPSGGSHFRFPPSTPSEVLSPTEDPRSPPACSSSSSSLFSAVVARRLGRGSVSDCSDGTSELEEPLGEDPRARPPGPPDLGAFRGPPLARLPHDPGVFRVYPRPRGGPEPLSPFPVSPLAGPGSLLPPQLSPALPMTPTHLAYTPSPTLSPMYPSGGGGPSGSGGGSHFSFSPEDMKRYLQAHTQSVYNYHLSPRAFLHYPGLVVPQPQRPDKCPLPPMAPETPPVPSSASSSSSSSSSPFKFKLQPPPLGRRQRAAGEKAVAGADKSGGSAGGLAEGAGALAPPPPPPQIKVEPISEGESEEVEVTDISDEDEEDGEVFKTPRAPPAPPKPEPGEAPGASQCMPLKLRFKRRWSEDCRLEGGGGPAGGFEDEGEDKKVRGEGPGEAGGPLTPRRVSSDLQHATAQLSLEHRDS
The gist of the method:
as §1

Assay [8] deals with SPI1 (Homo sapiens, UniProt P17947 1-270). Summed up: as §1
The target in assay [9] is T6, SPDEF (Homo sapiens, UniProt O95238 1-335).
T6 sequence: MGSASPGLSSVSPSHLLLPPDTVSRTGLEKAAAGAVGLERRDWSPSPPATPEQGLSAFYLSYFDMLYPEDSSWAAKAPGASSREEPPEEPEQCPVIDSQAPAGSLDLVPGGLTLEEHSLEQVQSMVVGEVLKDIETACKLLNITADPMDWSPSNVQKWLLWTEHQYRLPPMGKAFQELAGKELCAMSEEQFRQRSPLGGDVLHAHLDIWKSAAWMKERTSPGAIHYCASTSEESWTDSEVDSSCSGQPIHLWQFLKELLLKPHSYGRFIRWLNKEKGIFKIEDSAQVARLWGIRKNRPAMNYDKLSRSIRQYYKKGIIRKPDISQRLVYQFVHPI
Summed up:
as §1

Assay [10] addresses T7, ETV7 (Homo sapiens, UniProt Q9Y603 1-341).
T7 sequence: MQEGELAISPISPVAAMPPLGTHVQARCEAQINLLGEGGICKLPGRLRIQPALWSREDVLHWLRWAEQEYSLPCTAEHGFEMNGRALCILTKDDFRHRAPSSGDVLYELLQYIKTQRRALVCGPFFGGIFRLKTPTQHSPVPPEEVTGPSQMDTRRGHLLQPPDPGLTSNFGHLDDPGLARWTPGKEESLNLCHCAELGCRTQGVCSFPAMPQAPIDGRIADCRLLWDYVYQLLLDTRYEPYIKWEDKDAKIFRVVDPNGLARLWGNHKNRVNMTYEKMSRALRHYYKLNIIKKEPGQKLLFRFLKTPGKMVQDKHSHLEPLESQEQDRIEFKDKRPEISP
The gist of the method: as §1

In assay [11] the target is T8, ETV3 (Homo sapiens, UniProt P41162-2 1-143).
T8 sequence: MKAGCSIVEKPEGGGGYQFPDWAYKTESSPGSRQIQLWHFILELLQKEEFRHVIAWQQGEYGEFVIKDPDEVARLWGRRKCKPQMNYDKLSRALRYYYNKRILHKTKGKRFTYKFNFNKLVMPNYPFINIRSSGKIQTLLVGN
Summed up: as §1

For assay [12], the target named is T9, ELF5 (Homo sapiens, UniProt Q9UKW6-2 1-255).
T9 sequence: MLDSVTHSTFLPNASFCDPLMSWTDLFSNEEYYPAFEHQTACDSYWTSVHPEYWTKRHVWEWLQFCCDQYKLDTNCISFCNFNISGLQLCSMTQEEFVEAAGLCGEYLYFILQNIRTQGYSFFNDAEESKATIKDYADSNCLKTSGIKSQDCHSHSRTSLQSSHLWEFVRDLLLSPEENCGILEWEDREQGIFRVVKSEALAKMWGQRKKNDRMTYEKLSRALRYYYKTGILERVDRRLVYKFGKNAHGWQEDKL
Summed up:
as §1

Assay [13] has as its target ETV6 (Homo sapiens, UniProt P41212 1-452). Summed up:
as §1

Assay [14] deals with T10, ELF3 (Homo sapiens, UniProt P78545 1-371).
T10 sequence: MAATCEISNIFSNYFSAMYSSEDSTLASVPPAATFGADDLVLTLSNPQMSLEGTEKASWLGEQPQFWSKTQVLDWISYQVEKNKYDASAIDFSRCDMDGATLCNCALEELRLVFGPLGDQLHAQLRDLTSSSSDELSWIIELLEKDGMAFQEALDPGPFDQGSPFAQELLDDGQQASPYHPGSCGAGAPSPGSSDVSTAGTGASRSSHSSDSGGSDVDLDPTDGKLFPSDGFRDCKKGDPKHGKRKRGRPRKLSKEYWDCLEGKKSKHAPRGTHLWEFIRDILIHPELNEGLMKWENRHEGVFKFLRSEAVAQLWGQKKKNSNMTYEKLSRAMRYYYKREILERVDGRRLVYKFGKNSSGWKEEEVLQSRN
Summed up:
as §1

The target of assay [15] is CRX (Homo sapiens, UniProt O43186 1-299). The gist of the method:
as §1

In assay [16] the target is T11, EHF (Homo sapiens, UniProt Q9NZC4 1-300).
T11 sequence: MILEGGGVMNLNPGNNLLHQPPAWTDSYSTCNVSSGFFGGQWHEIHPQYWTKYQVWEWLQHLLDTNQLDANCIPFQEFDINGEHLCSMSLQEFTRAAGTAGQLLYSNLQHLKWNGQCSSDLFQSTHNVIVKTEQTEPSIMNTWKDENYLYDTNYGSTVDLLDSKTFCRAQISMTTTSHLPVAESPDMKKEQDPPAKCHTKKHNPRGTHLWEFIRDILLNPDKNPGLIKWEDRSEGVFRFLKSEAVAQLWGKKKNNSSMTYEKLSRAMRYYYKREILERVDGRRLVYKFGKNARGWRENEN
The gist of the method: as §1

Chain of ETV6 (P41212 whole entry): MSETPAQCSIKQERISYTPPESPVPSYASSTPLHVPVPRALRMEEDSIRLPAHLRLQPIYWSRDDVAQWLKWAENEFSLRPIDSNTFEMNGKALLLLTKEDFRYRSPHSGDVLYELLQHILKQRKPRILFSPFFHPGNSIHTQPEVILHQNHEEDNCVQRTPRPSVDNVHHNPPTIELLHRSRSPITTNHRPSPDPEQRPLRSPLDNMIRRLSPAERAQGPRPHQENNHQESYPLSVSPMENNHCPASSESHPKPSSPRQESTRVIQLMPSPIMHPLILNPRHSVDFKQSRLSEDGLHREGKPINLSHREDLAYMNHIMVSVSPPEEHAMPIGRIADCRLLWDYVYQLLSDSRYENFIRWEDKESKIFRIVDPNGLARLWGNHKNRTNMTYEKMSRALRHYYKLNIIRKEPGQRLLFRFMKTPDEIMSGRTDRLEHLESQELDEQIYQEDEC
Chain of CRX (O43186 whole entry): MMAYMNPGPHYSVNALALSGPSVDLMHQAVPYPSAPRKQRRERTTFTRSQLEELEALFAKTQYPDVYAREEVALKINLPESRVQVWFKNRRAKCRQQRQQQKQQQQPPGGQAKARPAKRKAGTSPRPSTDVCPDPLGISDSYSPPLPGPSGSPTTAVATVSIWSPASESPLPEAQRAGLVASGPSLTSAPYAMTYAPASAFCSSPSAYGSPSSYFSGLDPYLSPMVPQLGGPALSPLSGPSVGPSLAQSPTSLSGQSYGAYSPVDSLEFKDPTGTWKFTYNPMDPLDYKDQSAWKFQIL
Chain of ELF1 (P32519 whole entry): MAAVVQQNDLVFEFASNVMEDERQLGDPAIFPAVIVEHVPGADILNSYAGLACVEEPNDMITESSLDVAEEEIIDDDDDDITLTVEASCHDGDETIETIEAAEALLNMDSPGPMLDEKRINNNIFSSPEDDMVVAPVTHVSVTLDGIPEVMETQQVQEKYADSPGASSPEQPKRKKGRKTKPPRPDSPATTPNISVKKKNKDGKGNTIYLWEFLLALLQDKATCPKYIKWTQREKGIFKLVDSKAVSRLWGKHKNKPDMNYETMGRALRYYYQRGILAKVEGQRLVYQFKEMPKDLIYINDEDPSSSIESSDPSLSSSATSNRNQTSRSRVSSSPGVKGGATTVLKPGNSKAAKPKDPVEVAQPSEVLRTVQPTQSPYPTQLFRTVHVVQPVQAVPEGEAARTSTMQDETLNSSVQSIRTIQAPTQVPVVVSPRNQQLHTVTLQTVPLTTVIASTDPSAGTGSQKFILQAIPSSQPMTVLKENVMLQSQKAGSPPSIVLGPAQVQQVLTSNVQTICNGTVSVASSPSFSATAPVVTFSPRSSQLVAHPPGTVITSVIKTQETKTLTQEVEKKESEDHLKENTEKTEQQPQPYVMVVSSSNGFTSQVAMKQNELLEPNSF
Chain of ELF4 (Q99607 whole entry): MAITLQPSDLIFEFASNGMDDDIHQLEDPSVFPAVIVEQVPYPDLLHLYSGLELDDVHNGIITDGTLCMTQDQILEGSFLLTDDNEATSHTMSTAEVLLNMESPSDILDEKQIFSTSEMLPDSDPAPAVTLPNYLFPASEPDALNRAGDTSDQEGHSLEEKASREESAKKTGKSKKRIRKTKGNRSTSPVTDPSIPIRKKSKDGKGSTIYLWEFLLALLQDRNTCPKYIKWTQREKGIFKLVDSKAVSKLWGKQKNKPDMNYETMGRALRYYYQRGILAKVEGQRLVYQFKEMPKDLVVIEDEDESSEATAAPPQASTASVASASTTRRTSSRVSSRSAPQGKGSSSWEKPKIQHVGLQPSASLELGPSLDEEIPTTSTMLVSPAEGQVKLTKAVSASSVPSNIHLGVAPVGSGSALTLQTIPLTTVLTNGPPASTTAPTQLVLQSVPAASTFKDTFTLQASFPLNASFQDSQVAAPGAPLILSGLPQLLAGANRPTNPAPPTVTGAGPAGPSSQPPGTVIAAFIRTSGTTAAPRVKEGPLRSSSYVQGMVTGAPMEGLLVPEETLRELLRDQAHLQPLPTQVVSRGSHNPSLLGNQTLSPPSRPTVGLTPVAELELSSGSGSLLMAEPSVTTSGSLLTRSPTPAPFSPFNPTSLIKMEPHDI

For CGCACC, the binding signal in assay [1] was 1.03 fold enrichment (6-mer frequency, TF over GST control); in assay [2], 1.03 fold enrichment (6-mer frequency, TF over GST control); in [3], 1.05 fold enrichment (6-mer frequency, TF over GST control); in assay [4], 1.03 fold enrichment (6-mer frequency, TF over GST control); in assay [5], 1.13 fold enrichment (6-mer frequency, TF over GST control); in assay [6] it was 1.1 fold enrichment (6-mer frequency, TF over GST control). Moreover, the binding signal in [7] was 1.01 fold enrichment (6-mer frequency, TF over GST control).

Consider ATAGAC, for which the binding signal is 1.04 fold enrichment (6-mer frequency, TF over GST control) in assay [1]; 1.03 fold enrichment (6-mer frequency, TF over GST control) in assay [2]; 1.02 fold enrichment (6-mer frequency, TF over GST control) in [8]; 1.01 fold enrichment (6-mer frequency, TF over GST control) in [4]; 1.02 fold enrichment (6-mer frequency, TF over GST control) in [5]; 1.08 fold enrichment (6-mer frequency, TF over GST control) in assay [6]. In addition, the binding signal was 1.01 fold enrichment (6-mer frequency, TF over GST control) in assay [9]; 1.1 fold enrichment (6-mer frequency, TF over GST control) in assay [10]; 1.02 fold enrichment (6-mer frequency, TF over GST control) in assay [11].

As for GATCCG, in assay [12], the binding signal was 1.02 fold enrichment (6-mer frequency, TF over GST control).

As to AGGTAA, the binding signal in assay [12] was 1.01 fold enrichment (6-mer frequency, TF over GST control); in assay [13], 1.02 fold enrichment (6-mer frequency, TF over GST control).

Consider ATAACG, for which the binding signal in [13] is 1.03 fold enrichment (6-mer frequency, TF over GST control).

For ACTGGG, in [6], the binding signal was 1.03 fold enrichment (6-mer frequency, TF over GST control).

As for GACCCC, the binding signal in assay [14] is 1.04 fold enrichment (6-mer frequency, TF over GST control).

Take TTGGGA: the binding signal was 1.03 fold enrichment (6-mer frequency, TF over GST control) in assay [6] and 1.04 fold enrichment (6-mer frequency, TF over GST control) in [15].

On to CCGTTA, for which the binding signal in [6] was 1.05 fold enrichment (6-mer frequency, TF over GST control); in assay [14], 1.01 fold enrichment (6-mer frequency, TF over GST control); in assay [9], 1.04 fold enrichment (6-mer frequency, TF over GST control).

As for GCGGCT, the binding signal was 1.02 fold enrichment (6-mer frequency, TF over GST control) in assay [16]; 1.08 fold enrichment (6-mer frequency, TF over GST control) in [6]; 1.05 fold enrichment (6-mer frequency, TF over GST control) in [15]; 1.08 fold enrichment (6-mer frequency, TF over GST control) in assay [7]; 1 fold enrichment (6-mer frequency, TF over GST control) in [11]; 1 fold enrichment (6-mer frequency, TF over GST control) in assay [13].

These data come from PMC7862700, “An all-to-all approach to the identification of sequence-specific readers for epigenetic DNA modifications on cytosine”.
